The campaign covered roughly 1,300 compounds. Fewer than 10 were called active. Inconclusive results (about 9%) are left out. Calls follow the shape of the dose curve; as a rule, active = well fitted curve in the direction sought with a large enough effect; inconclusive = small, poorly fitted or top-dose-only effect, or another doubt; inactive = no such curve, though single readings can be large or run the other way. The list is a sample of the results. Entries that show only a call come without a potency.

A short description of the assay: qHTS for antagonists of the Thyroid Stimulation Hormone Receptor: Hit Validation in Parental Cell Line. As to conditions: parental HEK293 cells lacking TSHR, counter-screen; series mostly up to 56.9 µM. From the text: The thyroid-stimulating hormone receptor (TSHR) is a member of the 7 trans-membrane-spanning receptor (7TMR) family of cell surface receptors. TSHR-mediated hyperthyroidism is important in thyroid pathology. The development of small molecule antagonists of TSHR may lead to therapeutic approaches for TSHR-mediated hyperthyroidism caused by constitutively activating mutations or stimulating auto-antibodies associated with Graves' disease. Graves' disease is the leading cause of hyperthyroidism and is caused by autoantibodies that stimulate TSHR (TsAbs) causing thyroid growth and unregulated overproduction of thyroid hormones and existing treatments have liabilities (agranulocytosis). In addition, TSHRs are known to be expressed in multiple extrathyroidal tissues including bone, brain, kidney, testis, fat and cells of the immune system but the role of the TSHR in these tissues is not clear. Therefore, TSHR antagonists/inverse agonists could be used as probes of extrathyroidal TSHR function. Finally, TSHR inverse agonists, which are a subclass of antagonists that inhibit agonist-independent (or basal or constitutive) TSHR signaling, could be used to inhibit TSH-independent signaling in patients with recurrent or metastatic thyroid cancer who are receiving thyroid hormone to suppress TSH.
In collaboration between scientist from the NCGC and the NIDDK, a miniaturized HTRF high-throughput screen was developed. It's a cell based assay, where an anti cAMP antibody contains a fluorescent cryptate tag (excitation 337 nm; emission 620 nm) and the acceptor is cAMP-d2 (excitation 620 nm; emission 665 nm). When antibody and cAMP-d2 interact and are excited by a 337 nm light, a FRET occurs resulting in emission at 665 nm. The assay is competition between cAMP-d2 and cAMP (from the cell lysate). The homogeneous protocol allows for one step dispense after stimulation that is automation friendly. This is a hit validation assay in a counterscreen using parental HEK 293 cells lines.
NIH Chemical Genomics Center [NCGC]
NIH Molecular Libraries Probe Centers Network [MLPCN]
Assay Provider: Marvin Gershengorn, NIDDK
An anti cAMP antibody contains a fluorescent cryptate tag (excitation 337 nm; emission 620 nm) and the acceptor is cAMP-d2 (excitation 620 nm; emission 665 nm). When antibody and cAMP-d2 interact and are excited by a 337 nm light, a FRET occurs resulting in emission at 665 nm. The assay is competition between cAMP-d2 and cAMP (from the cell lysate). The homogeneous protocol allows for one step dispense after stimulation that is automation friendly. This assay uses parental HEK-EM 293 cells
Take `O=C(Nc1ccncc1)c1cccc(S(=O)(=O)N2CCc3ccccc32)c1`: the Potency entry is “inactive”.
Regarding `Cc1ccccc1-n1sc2cc(F)ccc2c1=O`, the Potency result was “inactive”.
Consider `C=CCC1(CC=C)CCCN1C(=O)c1cc(COc2ccc(C)nc2)on1`, for which the Potency entry is “inactive”.
For the molecule `COC(=O)c1ccc(COc2cc(O)c3c(c2)OC(C)(C)CC3=O)cc1`, the Potency entry is “inactive”.
For the molecule `Cc1cc(Br)ccc1OCC(=O)NC1CCCC1`, the Potency result is “inactive”.
For `N#C/C(=C(/O)COC(=O)c1ccc(C#N)cc1)c1nc2ccccc2s1`, the Potency entry is “inactive”.
The entry for `N#C/C(=N\Nc1ccc(S(=O)(=O)N2CCCCCC2)cc1)C(N)=S` is “inactive”.
As to `Cc1nn(-c2nc3ccccc3s2)c(N)c1-c1ccccc1`, the Potency result is “inactive”.
The entry for `O=S(=O)(c1ccc(Cl)cc1)N1CCN(c2ncnc3sccc23)CC1` is “inactive”; for `COc1ccccc1CNc1ncnc2sccc12` it is “inactive”; for `COC(=O)c1ccc(/C(O)=C(\C#N)c2nc3ccccc3s2)cc1` it is “inactive”.
On to `NS(=O)(=O)c1ccc(NCc2ccccc2OCc2ccccc2F)cc1`, for which the Potency entry is “inactive”.
As for `O=S(=O)(Nc1cccnc1)c1cc(Cl)ccc1Cl`, the Potency result was “inactive”.
On to `CCCC(=O)Nc1cccn(Cc2ccccc2Br)c1=O`, for which the Potency result was “inactive”.
On to `O=C(COC(=O)c1ccccc1SCC(=O)N1CCCC1)Nc1ccccc1`, for which the Potency result is “inactive”.
The entry for `CC(C)c1ccc(OCC(=O)Nc2cccc3c2CCCC3)cc1` is “inactive”; for `Cc1ccccc1-c1cc(C(=O)Nc2sc(C(=O)OC(C)C)c(C)c2C#N)c2ccccc2n1` it is “inactive”.
On to `Cc1ccc(NC(=O)c2ccccc2NS(=O)(=O)c2ccc(F)cc2)cc1S(=O)(=O)N1CCCCC1`, for which the Potency result is “inactive”.
For `Cc1ccc(NC(=O)COc2cccc3c2OC(C)(C)C3)c(O)c1` the value was “inactive”.
As for `O=[N+]([O-])c1ccc(NC(=S)NCc2ccc(F)cc2)cc1`, the Potency entry is “inactive”.
`COc1ccc(S(=O)(=O)N2CCN(c3cccc(C)c3C)CC2)cc1`: the Potency result was “inactive”.
On to `CCn1c(=NC(=O)CSC(C)=O)sc2ccccc21`, for which the Potency entry was “inactive”.
For `Cc1cc(NC(=O)CC(C)C)c(=O)n(Cc2cccc(F)c2)c1`, the Potency entry is “inactive”.
As for `Cc1sc(N/N=C/c2cccnc2)nc1-c1ccccc1`, the Potency result is “inactive”.
Turning to `Cc1ccc(C(=O)COC(=O)CCN2C(=O)C3C4CCC(C4)C3C2=O)cc1[N+](=O)[O-]` (stereo not given), the Potency entry is “inactive”.
Consider `Cc1sc2nc(-c3ccccn3)[nH]c(=O)c2c1-c1ccccc1`, for which the Potency result was “inactive”.
As for `Cc1csc2ncnc(N3CCN(S(=O)(=O)c4cccc(C(F)(F)F)c4)CC3)c12`, the Potency result was “inactive”.
For `Cc1nn(Cc2ccc(Cl)cc2)c(C)c1NC(=O)c1noc2c1CCc1ccccc1-2` the value was “inactive”; for `O=C(CNc1ccc(C(F)(F)F)cc1)Nc1cccc(S(=O)(=O)N2CCCC2)c1`, “inactive”.
The entry for `Cc1cc2cc(CCNC(=O)c3ccc(S(=O)(=O)N4CCCC4)cc3)c(=O)[nH]c2cc1C` is “inactive”.
Consider `O=C1c2ccccc2C(=O)N1CCCCSc1nnnn1-c1ccccc1`, for which the Potency result is “inactive”.
For `CCOC(=O)c1c(NC(=O)/C=C/C(=O)O)sc(C)c1-c1ccc(F)cc1` the value was “inactive”; for `COCC1CCCCN1C(=O)C1CCN(c2nc(-c3ccccc3)nc3c2CCC3)CC1` (stereo not given), “inactive”; for `COc1ccc(-c2sc3ccc(N4CCOCC4)cc3c2C#CCO)cc1`, “inactive”.
Turning to `Cc1nc2ncnn2c(N2CCCC(C(=O)Nc3ccccc3Br)C2)c1C` (stereo not given), the Potency entry was “inactive”.
In the case of `CC1CCC(C(C)C)C(OC(=O)Cn2c(-c3ccccc3)[n+](C)c3ccccc32)C1` (stereo not given), the Potency result was “inactive”.
In the case of `COCCn1nnnc1C(c1cccs1)N1CCN(c2cc(C)ccc2C)CC1` (stereo not given), the Potency entry is “inactive”.
As for `COC(=O)c1sc(-c2ccc(Cl)cc2)cc1NC(=O)/C=C/C(=O)O`, the Potency entry was “inactive”.
As for `COc1ccc(-c2nc(NC(=O)c3cc(C(C)(C)C)nn3C)sc2C)cc1`, the Potency result was “inactive”.
With `COc1ccc(/C=C2/SC(=S)NC2=O)cc1OCc1ccccc1`, the Potency entry was “inactive”.
On to `Cc1ccccc1CS(=O)(=O)c1ncc(Cl)c(C(=O)Nc2ccc(F)cc2)n1`, for which the Potency entry is “inactive”.
`CCc1noc(C)c1C(=O)Oc1ccc(N(C)S(=O)(=O)c2ccc(C)cc2)cc1`: the Potency result is “inactive”.
Turning to `Cc1cccc(N(C(=O)c2nsc(Cl)c2Cl)C(C(=O)NC2CCCC2)c2ccc(O)cc2)c1C` (stereo not given), the Potency entry is “inactive”.
Take `COc1ccccc1C(=O)COC(=O)/C=C/c1ccccc1`: the Potency entry is “inactive”.
For the molecule `Cc1cccc(OCCCCc2c(C)n[nH]c2C)c1C`, the Potency entry is “inactive”.
In the case of `Cc1ccc(C)c(C(=O)OCC(=O)Nc2cccc(S(=O)(=O)N3CCCCC3)c2)c1`, the Potency result was “inactive”.
In the case of `Cc1noc(C)c1COc1ccccc1C(=O)N(C)Cc1ccc(C(C)(C)C)cc1`, the Potency result is “inactive”.
For the molecule `COc1ccc(CCNc2ncnc3sc(C)cc23)cc1OC`, the Potency entry is “inactive”.
Consider `COc1ccccc1NS(=O)(=O)c1cc(NC(=O)c2ccc3c(c2)OCCO3)ccc1C`, for which the Potency result is “inactive”.
With `Clc1ccc2c(c1)-c1nnc(Br)n1-c1ccccc1S2`, the Potency result was “inactive”.
